The target of assay [1] is Catechol O-methyltransferase (Homo sapiens) (UniProt P21964). The assay is described as follows: Confirmatory Screen for Target Class Profiling of Small Molecule Inhibitors of Methyltransferases (AID 1745852; calls by dose curve; note: potency is the fitted concentration of half-maximal effect; for activity change, negative = inhibition: % is set by controls: 0 for no effect and ±100 for the full control effect). To be noted: MTase-Glo luminescence, SAH detection, recombinant enzyme; measured here: COMT max response; stronger effect = lower value.
Sequence of Catechol O-methyltransferase (Homo sapiens) (P21964 whole entry, looked up): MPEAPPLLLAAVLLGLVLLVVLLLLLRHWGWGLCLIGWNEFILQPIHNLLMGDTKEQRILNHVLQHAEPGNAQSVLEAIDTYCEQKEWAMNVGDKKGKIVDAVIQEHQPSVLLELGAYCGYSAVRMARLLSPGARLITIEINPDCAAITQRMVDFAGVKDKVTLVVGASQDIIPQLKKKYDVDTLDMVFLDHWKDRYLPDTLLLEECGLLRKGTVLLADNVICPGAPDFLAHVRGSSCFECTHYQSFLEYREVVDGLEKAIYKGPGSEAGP
In assay [2] the target is Guanidinoacetate N-methyltransferase (Homo sapiens) (UniProt Q14353). Described as above. The following applies: MTase-Glo luminescence, SAH detection, recombinant enzyme; activity change, negative = inhibition: at 57.3 µM (top of the series) unless noted; series mostly up to 57.3 µM.
In assay [3] the target is Nicotinamide N-methyltransferase (Homo sapiens) (UniProt P40261). The description is as above. To be noted: MTase-Glo luminescence, SAH detection, recombinant enzyme; measured here: NNMT max response; stronger effect = lower value.
Sequence of Nicotinamide N-methyltransferase (Homo sapiens) (P40261 whole entry, looked up): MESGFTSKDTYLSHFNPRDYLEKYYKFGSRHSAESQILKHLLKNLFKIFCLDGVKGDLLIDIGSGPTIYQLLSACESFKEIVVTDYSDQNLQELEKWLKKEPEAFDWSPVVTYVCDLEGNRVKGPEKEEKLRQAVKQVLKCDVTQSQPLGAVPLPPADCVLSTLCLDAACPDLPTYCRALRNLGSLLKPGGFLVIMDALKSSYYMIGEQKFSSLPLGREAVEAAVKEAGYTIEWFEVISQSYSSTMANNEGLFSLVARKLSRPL
The target of assay [4] is Phenylethanolamine N-methyltransferase (Homo sapiens) (UniProt P11086). The description is as above. The following applies: MTase-Glo luminescence, SAH detection, recombinant enzyme; measured here: PNMT max response; stronger effect = lower value.
Sequence of Phenylethanolamine N-methyltransferase (Homo sapiens) (P11086 whole entry, looked up): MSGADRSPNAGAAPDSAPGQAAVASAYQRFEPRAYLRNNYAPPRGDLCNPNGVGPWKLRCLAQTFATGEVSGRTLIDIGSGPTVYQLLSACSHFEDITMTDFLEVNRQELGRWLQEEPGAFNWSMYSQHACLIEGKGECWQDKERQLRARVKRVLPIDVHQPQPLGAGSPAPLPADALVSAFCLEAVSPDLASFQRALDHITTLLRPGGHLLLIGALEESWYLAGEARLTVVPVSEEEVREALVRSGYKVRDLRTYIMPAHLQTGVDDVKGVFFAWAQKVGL
For assay [5], the target named is Glutathione peroxidase 1 (Homo sapiens) (UniProt P07203). In words: Primary qHTS Assay for Inhibitors of Recombinant Selenoprotein Glutathione Peroxidase 1 (GPX1) (AID 1845191). Note: nearly all actives have a fitted effect of over 65% in size. The following applies: recombinant GPX1, GR-coupled NADPH fluorescence, 15 min; series mostly up to 48.8 µM. An outline of the steps: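 GPX1 10 nM, GR 100 nM, GSH 1 mM, NADPH 0.5 mM, CHP 0.5 mM (final). 30-min cpd preincubation, RT. Ex340/Em450 read t=0, t=15 min.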
Sequence of Glutathione peroxidase 1 (Homo sapiens) (P07203 whole entry, looked up): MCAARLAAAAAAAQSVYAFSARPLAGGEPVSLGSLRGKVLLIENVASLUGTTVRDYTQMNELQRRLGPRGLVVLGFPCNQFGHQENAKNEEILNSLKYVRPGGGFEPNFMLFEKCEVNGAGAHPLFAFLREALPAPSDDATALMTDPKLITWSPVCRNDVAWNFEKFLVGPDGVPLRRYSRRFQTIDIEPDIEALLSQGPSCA
(In general: qHTS replaces the single test concentration by a dilution series.)

In assay [6] the target is Phospholipid hydroperoxide glutathione peroxidase GPX4 (Homo sapiens) (UniProt P36969). The assay is described as follows: Primary qHTS Assay for Inhibitors of Recombinant Selenoprotein Glutathione Peroxidase 4 (GPX4) (AID 1845192). For activity change, negative = inhibition: % is set by controls: 0 for no effect and ±100 for the full control effect. Note: nearly all actives have a fitted effect of over 65% in size. The following applies: recombinant GPX4, GR-coupled NADPH fluorescence, 15 min; series mostly up to 50 µM. The method, boiled down:
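qHTS, GR-coupled: GPX4 200 nM + cpd 30 min RT → GSH 1 mM, NADPH 0.5 mM, GR 100 nM → CHP 0.5 mM start; fluor 340/450 at t0 and t15 min; no-enzyme wells as control.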

Assay [7] has as its target Luciferin 4-monooxygenase (Photinus pyralis) (UniProt P08659). The assay is described as follows: Primary firefly luciferase (FLuc) qHTS assay for identification of artifact compounds. (AID 1845220).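 For activity change, negative = inhibition: plate controls were DMSO vehicle for no effect and no enzyme for full effect.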 Note: nearly all actives have a fitted effect of over 60% in size. To be noted: purified firefly luciferase, luminescence, 5 min; series mostly up to 54.1 µM. An outline of the steps:
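qHTS, 15 min compound preincubation with substrate (10 uM luciferin, 10 uM ATP) at RT, then 10 nM FLuc; 5 min; luminescence; % inhibition vs no-enzyme/DMSO controls, 4-parameter Hill fit.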

Assay [8] in a line: Primary fluorescence-based thiol-reactive (MSTI) qHTS assay for identification of artifact compounds. (AID 1845221). Note: nearly all actives have a fitted effect of over 65% in size. Note: potency is the fitted concentration of half-maximal effect. The following applies: MSTI thiol-reactivity probe, 1 h; series mostly up to 53.8 µM. The method, boiled down:
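MSTI probe at 4 uM final in 2% DMSO/PBS pH 7.4; compounds, 1 h at room temperature in dark. Fluorescence Ex/Em 525/598 nm, normalised to Acetyl-MSTI and MSTI, fitted to 4-parameter Hill.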

Assay [9] deals with Nanoluciferase (engineered Oplophorus gracilirostris luciferase). In words: Primary Nanoluciferase (NLuc) qHTS assay for identification of artifact compounds. (AID 1845222). The following applies: NLuc-conditioned medium, Nano-Glo luminescence, 5 min; series mostly up to 54.1 µM. An outline of the steps:
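Luminescence read-out of secreted NLuc in S16 cell conditioned medium (1:55); compounds tested with 15 min RT preincubation, then Nano-Glo substrate 1:100, 5 min. % inhibition vs no-enzyme and DMSO controls, 4-parameter Hill fit.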

A short description of assay [10]: Primary redox qHTS assay for identification of artifact compounds. (AID 1845223).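 Note: 0% = DMSO and 100% = reference compound.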 The following applies: Amplex Red/HRP redox cycling with DTT, fluorescence; series mostly up to 53.8 µM. An outline of the steps: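 Redox-cycling detection via DTT (250 uM final) oxidation coupled to Amplex Red (25 uM)/HRP (250 mU/mL) in HBSS. 15 min preincubation plus 30 min after DTT, room temperature. Ex/Em 525/598 nm; 4-parameter Hill fit against DMSO and 10 uM DA3003.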

Results filed as inconclusive are left out. Active and inactive are the calls of the source. Unless noted, calls come from the whole dose curve; as a rule, active = well fitted curve in the direction sought with a large enough effect; inconclusive = small, poorly fitted or top-dose-only effect, or another doubt; inactive = no such curve, though single readings can be large; an effect the other way counts as inactive or inconclusive.

Sequence of Phospholipid hydroperoxide glutathione peroxidase GPX4 (Homo sapiens) (P36969 whole entry, looked up): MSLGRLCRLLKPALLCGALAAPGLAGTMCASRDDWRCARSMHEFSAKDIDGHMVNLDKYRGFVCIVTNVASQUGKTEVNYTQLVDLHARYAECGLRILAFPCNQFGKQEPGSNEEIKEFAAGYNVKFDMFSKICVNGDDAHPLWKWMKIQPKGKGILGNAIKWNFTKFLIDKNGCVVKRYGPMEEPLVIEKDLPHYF

Turning to `C=C1C(=O)OC2/C=C(/C)C3=CC(=O)C(C)(CC(OC(=O)/C(C)=C/COC(C)=O)C12)O3` (stereo not given), the activity was -88.1% in assay [1], 0.146% in assay [3] and -3.18% in [4]. Moreover, the activity change, negative = inhibition in assay [2] came to 0.139% [at 29.8 µM]. Also, the Potency entry in assay [5], in [6], in [7], in [9] and in assay [10] was “inactive” throughout. Also, the Potency in assay [8] was 4.12 µM (active).

As for `CC[N+]1(C/C2=C/CCCCCC2)CCC(NC(=O)C2c3cc(Cl)ccc3Oc3ccc(Cl)cc32)CC1` (stereo not given), the figures for the activity in [1], in assay [3] and in [4] were -37.4%, -28% and -2.38%, respectively. Besides, the activity change, negative = inhibition in assay [2] stood at 0%. In addition, the Potency entry in [5], in [6], in [7], in assay [8], in [9] and in assay [10] was “inactive” in each case.

For the compound `O=C(Nc1ccc(C(F)(F)F)cn1)N1CCN(c2ncccc2C(F)(F)F)CC1`, the activity in assay [1] was -1.28%; in assay [3], -0.919%; in assay [4] it was -60.8%. In addition, the activity change, negative = inhibition in assay [2] was determined as 0%. Moreover, the Potency entry in [5], in [6], in [7], in assay [8], in assay [9] and in [10] was “inactive” in each case.

On to `CCn1c(-c2nonc2N)nc2c(C#CC(C)(C)O)ncc(OCC3CCCNC3)c21` (stereo not given), for which the activity in [1] is -1.89%; in assay [3], -28%; in [4], -3.65%. Further, the activity change, negative = inhibition in assay [2] worked out at 0.279%. The Potency result in assay [5], in [6], in assay [7], in assay [8], in assay [9] and in assay [10] was “inactive” each time.

`Cc1sc2c(c1C)C(c1ccc(Cl)cc1)=N[C@H](CC(=O)NCCCCNC(=O)COc1cccc3c1C(=O)N([C@H]1CCC(=O)NC1=O)C3=O)c1nnc(C)n1-2`: the activity in assay [1] is -0.126%; in assay [3], -57.3%; in assay [4] it was 3.3%. The activity change, negative = inhibition in [2] was 0%. The Potency result in assay [5], in assay [6], in assay [7], in [8], in [9] and in assay [10] was “inactive” each time.

In the case of `CCOC(=O)c1cnc2ccc(-c3cncc(NS(=O)(=O)c4ccccc4)c3)cn12`, the activity was -38.9% in assay [1], -25.7% in assay [3] and -35.9% in [4]. In addition, the Potency in [2] was 42.9 µM (active). The Potency entry in assay [5], in assay [6], in [7], in assay [8], in assay [9] and in assay [10] was “inactive” throughout.

Take `Fc1ccc2c(CCNCc3cccc(OCC(F)(F)C(F)F)c3)c[nH]c2c1`: the figures for the activity in assay [1], in assay [3] and in assay [4] were -0.052%, -8.62% and -13.2%, respectively. The activity change, negative = inhibition in assay [2] was 0.441%. The Potency result in [5], in assay [6], in assay [7], in [8], in assay [9] and in assay [10] was “inactive” in each case.

As to `CC[C@H]1CN(c2nc(N)c(C(N)=O)nc2Cl)CCN1C1CCN(Cc2ccc(Cl)cc2)CC1`, the values for the activity in assay [1], in assay [3] and in [4] were -6.83%, -61.1% and -5.17%, respectively. In addition, the activity change, negative = inhibition in assay [2] was -2.17% [at 29.8 µM]. The Potency entry in [5], in assay [6], in assay [7], in assay [8], in assay [9] and in assay [10] was “inactive” each time.

For `CN1CCN(Cc2ccc(NC(=O)Cc3ccc(Oc4cc(NC(=O)C5CC5)ncn4)cc3)cc2C(F)(F)F)CC1`, the activity in assay [1] is -8.91%; in assay [3], -29.5%; in [4], -13.7%. Moreover, the activity change, negative = inhibition in assay [2] was 0.726%. The Potency result in assay [5], in [6], in assay [7], in assay [8], in assay [9] and in assay [10] was “inactive” throughout.

`C=CC(=O)Nc1ccc2ncnc(Nc3cccc(Br)c3)c2c1`: the activity was -59.2% in assay [1], -38.9% in assay [3] and -49.9% in assay [4]. The Potency in assay [2] is 19.2 µM (active). Also, the Potency entry in assay [5], in assay [6], in assay [7], in assay [8], in assay [9] and in assay [10] was “inactive” throughout.

With `CCCSc1nc(N[C@@H]2C[C@H]2c2ccc(F)c(F)c2)c2nnn([C@@H]3C[C@H](OCCO)[C@@H](O)[C@H]3O)c2n1`, the figures for the activity in assay [1], in assay [3] and in assay [4] were -40.7%, -50.5% and -36.5%, respectively. The Potency in assay [2] is 48.2 µM (active). Further, the Potency result in [5], in assay [6], in assay [7], in [8], in [9] and in assay [10] was “inactive” each time.

Take `CCCCNc1ncc(C(=O)NCc2ccc(-n3ccnc3)cc2)c(NC2CCC(O)CC2)n1` (stereo not given): the activity in assay [1] is -11.6%; in assay [3] it was -47.3%; in assay [4] it was -34.7%. For the same compound, the activity change, negative = inhibition in assay [2] is -6.08%. The Potency entry in assay [5], in assay [6], in [7], in [8], in [9] and in assay [10] was “inactive” in each case.

As for `Nc1nc(NC2CC2)cc(-c2cccc(Cl)c2Cl)n1`, the activity in assay [1] was -8.02%; in [3], -52.3%; in assay [4], -7.75%. For the same compound, the activity change, negative = inhibition in assay [2] is -4.54%. Moreover, the Potency entry in assay [5], in assay [6], in assay [7], in [8], in assay [9] and in assay [10] was “inactive” each time.

For `COC1C=C(C)C(O)(CO)C2(C)CCCC(C)(C)C12` (stereo not given), the figures for the activity in assay [1], in assay [3] and in assay [4] were -68.4%, -3.75% and -2.37%, respectively. Also, the activity change, negative = inhibition in assay [2] is -5.83%. In addition, the Potency result in [5], in assay [6], in [7], in assay [8], in [9] and in assay [10] was “inactive” throughout.

On to `COc1cccc(-c2cn(-c3ccc(CCN4CCC(O)CC4)cc3)c3ncnc(N)c23)c1`, for which the activity in assay [1] was -79.5%; in assay [3], -80.6%; in assay [4], -84.3%. The Potency in assay [2] was 24.1 µM (active). Further, the Potency entry in [5], in assay [6], in assay [7], in [8], in assay [9] and in assay [10] was “inactive” in each case.

`CC(C)(O)c1ccc2c(c1)ncn2-c1cccc(-c2ccccc2C#N)c1`: the activity was -35.9% in [1], -41.8% in assay [3] and -37.6% in assay [4]. Also, the Potency in [2] was 27.1 µM (active). Besides, the Potency result in [5], in assay [6], in assay [7], in [8], in assay [9] and in assay [10] was “inactive” throughout.

Regarding `CC12CCC3C1C(c1c(cc(O)c(C(=O)c4ccccc4)c1O)O2)C3(C)C` (stereo not given), the activity in [1] was -35.5%; in assay [3] it was -25.6%; in assay [4], -30.9%. Moreover, the Potency in assay [2] is 21.1 µM (active). The Potency result in assay [5], in [6], in assay [7], in assay [8], in [9] and in [10] was “inactive” throughout.

`C[C@H](Oc1cc(-c2cnn(C3CCNCC3)c2)cnc1N)c1c(Cl)ccc(F)c1Cl`: the activity is -64.7% in assay [1], -75.2% in [3] and -61.8% in [4]. Besides, in assay [2], the Potency was 27.1 µM (active). Also, the Potency result in assay [5], in assay [6], in [7], in assay [8], in [9] and in assay [10] was “inactive” each time.

Take `COc1cc2c(Nc3cc(F)c(Cl)c(Cl)c3)ncnc2cc1OCC1CCCN(C)CCC1`: the activity in [1] is -15.2%; in assay [3] it was -13.9%; in assay [4] it was -10.4%. Also, in [2], the activity change, negative = inhibition was -2.91%. Also, the Potency entry in assay [5], in assay [6], in assay [7], in [8], in assay [9] and in assay [10] was “inactive” throughout.

The record behind these values is PubChem BioAssay (NCATS).
